# Laboratory results taken from PubChem BioAssay (Tox21).
# Inconclusive results are not listed. Where a call stands in place of a potency, no number is given. A number with no mark means an inactive call. Active and inactive are the calls of the source. The call rests on the fitted dose curve; in most records, active means well fitted cell-killing curve with a large enough effect in the repeat runs; inconclusive means weak or mixed curves, or effect the other way; inactive means flat fitted curve, though single readings scatter.
# Assays:
# [1] = cAMP Responsive Elements (CRE) small molecule antagonists, cell-based qHTS assay: qHTS cell viability counter screen (AID 2060913); details: CRE-bla HEK293T viability, CellTiter-Glo luminescence, 5 h; series mostly up to 92.4 µM; further: nearly all actives have a fitted effect of over 40% in size
# Method in brief: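 HEK293T CRE-bla, 2,000 cells/well, 18 h preincubation; cpd in DMSO + NKH477 0.25 uM final, 3 h 37 C/5% CO2; LiveBLAzer 2 h RT, then CellTiter-Glo 30 min RT, luminescence.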
# [2] = cAMP Responsive Elements (CRE) small molecule agonists, cell-based qHTS assay: qHTS cell viability counter screen (AID 2060914); details: CRE-bla HEK293T viability, CellTiter-Glo luminescence, 5 h; series mostly up to 92.4 µM;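 further: viability read after 3 h of compound exposure; nearly all actives have a fitted effect of over 50% in size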
# Method in brief: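 Cytotoxicity counter screen multiplexed with the CRE-bla reporter assay in HEK 293T cells: 3 h compound exposure at 37 °C, followed by CellTiter-Glo luminescence measured in the same wells.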
# Potency means the concentration at half of the fitted maximal effect.
Structure (SMILES),Potency [1],Potency [2],"viability change, negative = cytotoxic [1]","activity change, negative = cytotoxicity [2]"
CCCN(CCC)C(=O)C(CCC(=O)O)NC(=O)c1ccccc1 (stereo not drawn),inactive,inactive,,
O=[N+]([O-])c1ccc(F)cc1F,inactive,inactive,,
CC1=C(/C=C/C(C)=C/C=C/C(C)=C\C(=O)O)C(C)(C)CCC1,inactive,inactive,,
C=C[C@@H](C)CCC=C(C)C,inactive,inactive,,
C=C(C)C(=O)OCCN(C)C,inactive,inactive,,
NS(=O)(=O)c1cc(C(=O)NN2C[C@H]3[C@H]4CCC(C4)[C@H]3C2)ccc1Cl,inactive,inactive,,
c1ccc(B(c2ccccc2)c2ccccc2)cc1,inactive,inactive,,
CC(C)c1cc(C(C)C)cc(C(C)C)c1,inactive,inactive,,
COC1=CC(=O)C[C@@H](C)[C@]12Oc1c(Cl)c(OC)cc(OC)c1C2=O,inactive,inactive,,
Brc1ccccc1-c1ccccc1,inactive,inactive,,
O=C(Cl)c1ccc([N+](=O)[O-])cc1,inactive,inactive,,
CN1CCN(CCCN2c3ccccc3Sc3ccc(S(=O)(=O)N(C)C)cc32)CC1,inactive,inactive,,
COC(=O)c1ccc([N+](=O)[O-])cc1,inactive,inactive,,
CC(=O)c1c(C)c([N+](=O)[O-])c(C(C)(C)C)c([N+](=O)[O-])c1C,inactive,inactive,,
O=C(O)c1ccc(C(=O)O)c(C(=O)O)c1,inactive,inactive,,
CCCCC(CC)COCCCN (stereo not drawn),inactive,inactive,,
O=C(O)c1cn(-c2ccc(F)cc2)c2cc(N3CCNCC3)c(F)cc2c1=O,inactive,inactive,,
CC(=O)c1ccc(OCC(=O)N2CCCCC2)cc1,inactive,inactive,,
COC(=O)C1CC(=O)C(C(=O)OC)CC1=O (stereo not drawn),,,18.8% [at 8.39 µM],-4.18% [at 8.39 µM]
CC(=O)c1ccc(Cl)c(Cl)c1Cl,inactive,inactive,,
O=C1OC(=O)c2cc(Oc3ccc4c(c3)C(=O)OC4=O)ccc21,inactive,inactive,,
COc1ccccc1OCC(O)CN1CCN(CC(=O)Nc2c(C)cccc2C)CC1 (stereo not drawn),inactive,inactive,,

Structure (SMILES),Potency [1],Potency [2],"viability change, negative = cytotoxic [1]","activity change, negative = cytotoxicity [2]"
O=C(c1ccc(O)cc1)c1ccc(O)cc1,inactive,inactive,,
CCC(C)(CCCC(C)C)OC(C)=O (stereo not drawn),inactive,inactive,,
Brc1cc(Br)c(Oc2cc(Br)c(Br)cc2Br)cc1Br,inactive,inactive,,
CCCCNCCCC,inactive,inactive,,
COc1ccc(Cc2cnc(N)nc2N)cc1OC,inactive,inactive,,
C=C(C)C(=O)OCC(O)COc1ccc(C(C)(C)c2ccc(OCC(O)COC(=O)C(=C)C)cc2)cc1 (stereo not drawn),61.1 µM (active),61.1 µM (active),,
Oc1c(I)cc(Cl)c2cccnc12,inactive,inactive,,
OCCSc1ccccc1,inactive,inactive,,
Cn1c(=O)cc(Oc2ccc(F)cc2F)c2cnc(NCC(C)(C)O)nc21,inactive,inactive,,
c1ccc2occc2c1,inactive,inactive,,
O=C1CCCc2c(O)cccc21,inactive,inactive,,
C=CCOC(=O)/C=C\C(=O)OCC=C,inactive,inactive,,
C[N+]1(C)CCC(=C(c2ccccc2)c2ccccc2)CC1,inactive,inactive,,
CCCCOCCO,inactive,inactive,,
O=C(O)C(c1ccc(Cl)cc1)c1ccc(Cl)cc1,inactive,inactive,,
CC1(C)O[C@@H]2C[C@H]3[C@@H]4CCC5=CC(=O)C=C[C@]5(C)[C@@]4(F)[C@@H](O)C[C@]3(C)[C@]2(C(=O)CO)O1,inactive,inactive,,
O=NO,inactive,inactive,,
Cc1ccccc1C(N)=O,inactive,inactive,,
OCc1ccccc1,inactive,inactive,,
COC(C)(C)CCCC(C)CC=O (stereo not drawn),inactive,inactive,,
COCC(=O)O,inactive,inactive,,
Nc1nc(N)nc(-c2ccccc2)n1,inactive,inactive,,
